In PubChem BioAssay AID1460 (National Center for Advancing Translational Sciences (NCATS), 2008):
Among all 270,000 compounds or so, about 5,800 (2.1%) were called active. A call without a number means that no potency is given here. Another 16% or so got no clear call; they are omitted. The call rests on the fitted dose curve; in most records, active means well fitted inhibition curve with a large enough effect; inconclusive means small, poorly fitted or top-dose-only effect; inactive means flat fitted curve, though single readings scatter. Many of the other results were omitted from the sample, so actives are more common in it than they were. Some compounds were tested as several samples or in several runs, with calls that do not always agree.

The compounds below were run against Microtubule-associated protein tau (Homo sapiens) (UniProt P10636) (assay: qHTS for Inhibitors of Tau Fibril Formation, Thioflavin T Binding). Conditions: recombinant tau K18 P301L (four-repeat tau fragment), heparin-induced fibrillization, ThT fluorescence; series mostly up to 57.4 µM.
Summary of the method: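 Aggregation was driven by heparin (20 uM final) acting on recombinant tau […] bearing P301L in 100 mM sodium acetate pH 7; fibrils were detected with Thioflavin T.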
Further: nearly all actives have a fitted effect of over 55% in size.
Potency means the concentration at half of the fitted maximal effect.

Microtubule-associated protein tau (Homo sapiens), sequence (P10636 561-689 P618L limits assumed): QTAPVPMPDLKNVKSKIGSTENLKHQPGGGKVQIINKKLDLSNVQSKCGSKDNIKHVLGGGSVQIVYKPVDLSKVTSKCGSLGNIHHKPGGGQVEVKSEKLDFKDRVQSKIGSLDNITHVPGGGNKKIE

Structure (SMILES)	Potency	activity, negative = inhibition
Cc1ccc(NC(=S)NCCN2CCOCC2)cc1	inactive	
Cc1ccccc1C(=O)Nc1cc(C)c(O)c(-c2nc3ccccc3o2)c1	inactive	
CSc1ncc(C(=O)NCc2ccccc2Cl)c(C(F)(F)F)n1	inactive	
CCN1CCC(N(Cc2ccc(F)cc2)C(=O)Nc2cc(C)ccc2C)CC1	inactive	
O=C(NCc1ccccc1Cl)c1cccn1-c1nnc(N2CCCCC2)s1	inactive	
CCOC(=O)c1cc2n(c1N)-c1ccccc1C2=O	14.1 µM (active)	
Cc1nc2ccc(S(=O)(=O)N(CC(=O)Nc3ccc(F)cc3)Cc3ccccc3)cc2s1	inactive	
Clc1ccc(CN2CCN(/N=C/c3cccnc3)CC2)cc1	inactive	
CCCCc1nc(NCc2ccccc2)c(C#N)c2c1CCCC2	inactive	
O=C(Nc1ccc(N2CCOCC2)cc1)c1ccc(-c2ccccc2[N+](=O)[O-])o1	2.24 µM (active)	
Cc1ccc(NC(=O)CSc2nc3c(c(=O)[nH]2)CN(Cc2ccc4c(c2)OCO4)CC3)cc1C	inactive	
O=C(CSc1nnc(-c2ccccc2F)o1)Nc1cccc(C(F)(F)F)c1	inactive	
Cc1nn(C)c(Oc2ccccc2)c1[N+](=O)[O-]	inactive	
CCN(CCCNC(=O)c1c(C)oc2ncn(CC(C)C)c(=O)c12)Cc1ccccc1	inactive	
O=C1/C(=C/c2ccc3c(c2)OCO3)CCC/C1=C\c1ccc2c(c1)OCO2	3.98 µM (active)	
O=S(=O)(c1ccc(Br)cc1)c1nnn2c1nc(N1CCOCC1)c1sccc12	inactive	
COc1ccccc1OCCNc1cc(N2CCOCC2)ccc1[N+](=O)[O-]	14.1 µM (active)	
CCOC(=O)C1=C(c2ccc(OC)cc2)C(=O)c2ccccc2C1=O	14.1 µM (active)	
CN(C)CCCN(C(=O)COc1ccccc1)c1nc2c(Cl)cccc2s1	inactive	
COc1ccc(/C=N/S(=O)(=O)c2ccccc2)cc1OC	inactive	
CN(Cc1ccccc1)c1ncnc2onc(-c3ccc(F)cc3)c12	inactive	
c1cnc(Nc2nc(-c3ccc4ccccc4c3)cs2)nc1	inactive	
COc1ccc(C2=NN(c3nc4ccccc4s3)C(=O)C2)cc1	10 µM (active)	
COc1ccc(Cl)cc1NC(=O)C(C)Sc1nc2c(c(=O)[nH]1)CCCC2 (configuration not stated)	inactive	
CC(C)(C)OC(=O)NCCCC1=CC2=CC(=O)C(C)(OC(=O)c3ccco3)C(=O)C2=CO1 (configuration not stated)	inactive	
Cc1ccc(CN2CCC(CNC(=O)c3cnn(-c4ccccc4Cl)c3C3CCN(C(=O)OC(C)(C)C)CC3)CC2)cc1	inactive	

Structure (SMILES)	Potency	activity, negative = inhibition
Cc1ccccc1CNC(=O)C1CCCN(S(=O)(=O)N(C)c2ccc(F)cc2)C1 (configuration not stated)	inactive	
CCc1ccc(CNC(=O)c2ccc(CS(=O)c3ccc(Br)cc3)o2)cc1 (configuration not stated)	inactive	
O=C(Nc1ccc(F)cc1F)c1ccc2c(=O)n3c(nc2c1)CCCCC3	inactive	
Cc1cc2c(cc1S(=O)(=O)CCC(=O)Nc1ccc(OC(F)(F)F)cc1)OCC(=O)N2	inactive	
O=C(NCc1ccccc1)c1ccc2c(c1)nc1n2CCCCC1	inactive	
CCN1/C(=C/c2ccc3ccc(C)cc3[n+]2CC)Sc2ccccc21	inactive	
CC(=O)c1ccc(NS(=O)(=O)c2ccc(-c3cc(C)no3)s2)cc1	inactive	
Fc1ccc(CSc2nc(NCc3ccccc3)c3ccccc3n2)cc1	inactive	
c1ccc(CSc2nnc(-c3ccco3)c(-c3ccco3)n2)cc1	7.94 µM (active)	
Cc1cc(C(=O)N/N=C/c2ccc(N3CCOCC3)cc2)c(C)o1	3.98 µM (active)	
Cc1ccccc1C(CC(=O)c1cccs1)C(C#N)C#N (configuration not stated)	25.1 µM (active)	
COc1cc(=O)[nH]c(=O)n1C(=O)Cc1ccccc1	inactive	
COc1ccc(N2CCN(c3ccc([N+](=O)[O-])nc3)CC2)cc1	1.41 µM (active)	
CC1CCN(c2ccc([N+](=O)[O-])cc2C(N)=O)CC1	inactive	
COCCNC(=O)CCCN1C(=O)c2ccccc2Sc2ncccc21	inactive	
COc1ccc(C2C(=O)N(C3CCCCC3)CC(=O)N2Cc2ccccc2Cl)cc1OC (configuration not stated)	inactive	
COc1cc(/C=N/Nc2nc3ccccc3s2)ccc1O	5.62 µM (active)	
O=C(c1ccc(Cl)c([N+](=O)[O-])c1)N1CCN(c2ccccc2)CC1	inactive	
COC(=O)CCCC1=CC2=CC(=O)C(C)(OC(=O)c3cccs3)C(=O)C2=CN1c1ccc(CO)cc1 (configuration not stated)		-2.21% [at 11.5 µM] (inactive)
COc1ccc(NC(=O)N2CCCn3nc(C)cc32)cc1OC	inactive	
Cc1ccc(-c2ccc(/C=N/NC(=O)CN3CCOCC3)o2)cc1[N+](=O)[O-]	15.8 µM (active)	
O=C(Nc1ccon1)c1sc2ccccc2c1Cl	inactive	
CCOC(=O)CC1C(=O)NCCN1c1nc2c(C)cccn2c(=O)c1/C=C1\SC(=S)N(C(C)CC)C1=O (configuration not stated)	7.94 µM (active)	
O=C1CC(c2ccccc2)=NN1c1ccc([N+](=O)[O-])cc1	11.2 µM (active)	
O=[N+]([O-])c1ccc(N/N=C/c2ccccc2)cc1	3.55 µM (active)	
CCN1/C(=C\c2ccc3ccccc3[n+]2CC)Sc2cc(C)ccc21	15.8 µM (active)	

Structure (SMILES)	Potency	activity, negative = inhibition
CN(C(=O)CSc1nnc(NC(=O)Nc2ccccc2)s1)c1ccccc1	inactive	
COc1cccc2c1cc1c(=O)n(CC(=O)N3CCN(c4cccc(Cl)c4)CC3)nc(C)n12	inactive	
CCC(C)Cn1c(O)cc2nn(-c3nc4ccccc4s3)c(=O)c-2c1C (configuration not stated)	31.6 µM (active)	
CCN(CC)S(=O)(=O)c1ccc(C(=O)N=c2sc3cccc(OC)c3n2C)cc1	inactive	
CCOc1ccc(NC(=O)CCC(=O)N2CC(C)Oc3ccc(C)cc32)cc1 (configuration not stated)	inactive	
Cc1noc(/C=C/N(C)C)c1S(=O)(=O)N1CCCC(C(=O)NCc2ccco2)C1 (configuration not stated)	28.2 µM (active)	
CCOC(=O)c1c(N)sc(C(C)=O)c1C	inactive	
CCOCCCn1c(SCC(=O)Nc2ccc(CC)cc2)nc2ccccc2c1=O	inactive	
COc1ccc(N(C(=O)c2cccnc2)S(=O)(=O)c2ccc3c(c2)n(C)c(=O)n3C)cc1	inactive	
N#Cc1cc([N+](=O)[O-])ccc1Oc1cccc(/C=N/NC(=O)c2ccc(Cl)cc2)c1	inactive	
COC(=O)CCCC1=CC2=CC(=O)C(C)(OC(=O)c3cccs3)C(=O)C2=CN1c1cccc(C#N)c1 (configuration not stated)	31.6 µM (active)	-5.58% [at 11.5 µM] (inactive)
CCCC(=O)Nc1ccc(C(=O)NCCCn2ccnc2)cc1	inactive	
CN(C(=O)CSc1nc2ccc(NC(=O)COc3ccccc3)cc2s1)c1ccccc1	inactive	
Cc1cccc(C)c1NC(=O)CSc1ccc([N+](=O)[O-])cn1	inactive	
COc1ccccc1N1CCN(S(=O)(=O)CCNC(=O)COc2ccc(F)cc2)CC1	inactive	
Cc1cc(C)n(-c2ccc(C(=O)O)cc2[N+](=O)[O-])n1	inactive	
CCOC(=O)Cc1csc(NC(=O)CSc2ccc(Br)cc2)n1	inactive	
COc1ccc(CCNC(=O)c2ccc3c(c2)sc2nc(-c4ccc(C)cc4)cn23)cc1OC	inactive	
COC(=O)c1cc(S(=O)(=O)N2CCN(c3cc(Cl)ccc3C)CC2)c[nH]1	inactive	
CN(Cc1ccco1)S(=O)(=O)c1nnc(NC(=O)c2ccccc2)s1	inactive	
O=C(Nc1ccccc1Cl)N1CCC(CN2CCCC2)CC1	inactive	
O=C(NCc1ccc(Cl)cc1)c1ccc2c(c1)nnn2C1CCCC1	inactive	
COc1ccc(-c2nnc(SCC(=O)Nc3ccccc3C)o2)cc1OC	inactive	
COc1cccc(CC(=O)Nc2ccc(-c3csc(C)n3)cc2)c1	inactive	
OCCC#Cc1ccc(CN2CCN(Cc3ccsc3)C(CCO)C2)cc1 (configuration not stated)	11.2 µM (active)	
COc1ccccc1N1CCN(C(CNC(=O)C(=O)NCc2ccc(C)cc2)c2cccnc2)CC1 (configuration not stated)	inactive	

Structure (SMILES)	Potency	activity, negative = inhibition
CCN(CC)c1ccc(NC(=O)CN2C(=O)c3cccnc3Oc3ccc(Cl)cc32)c(C)c1	inactive	
Cc1ccc(S(=O)(=O)c2cn(Cc3ccccc3)c3cc(N4CCCC4)c(F)cc3c2=O)c(C)c1	inactive	
COc1ccccc1N1CCN(c2ccc(=O)n(CC(=O)NCc3ccc(OC(C)C)cc3)n2)CC1	inactive	
C=CCNC(=S)N/N=C/c1ccc(C)s1	inactive	
C(=N/Nc1cc(N2CCOCC2)nc(N2CCOCC2)n1)/c1ccccc1	inactive	
CCCOc1ccc(NC(=O)CC2C(=O)N(c3ccccc3)C(=O)N2Cc2ccco2)cc1 (configuration not stated)	inactive	
CCN1C(=O)/C(=C\N2CCN(c3ccccc3)CC2)SC1=S	inactive	
COc1ccc(-c2nc3sc(CCNS(=O)(=O)c4ccc(F)c(C)c4)c(C)n3n2)cc1	inactive	
COC(=O)c1ccccc1NC(=O)C(Cc1ccccc1)N1Cc2ccccc2C1=O (configuration not stated)	inactive	
CCOC(=O)C1=C(C)NC(=O)NC1c1ccccc1 (configuration not stated)	inactive	
Nc1nnnn1CC(=O)N/N=C/c1ccc(-c2cccc(Cl)c2)o1	inactive	
CNC(=S)Nc1ccc([N+](=O)[O-])cc1	inactive	
Cc1ccc2sc(NNC(=O)c3ccc4c(c3)OCCO4)nc2c1C	12.6 µM (active)	
O=C(Nc1cccc(Cl)c1)c1csnn1	inactive	
CCOC(=O)c1[nH]c(C)c(CCC(=O)NCc2ccccc2C)c1C	inactive	
O=C(Nc1ccccc1Br)c1cc(CN2CCCC2)on1	inactive	
COc1ccc(CNC(=O)C(C)n2nc(C)c3c(C)n(-c4ccccc4)nc3c2=O)c(OC)c1 (configuration not stated)	inactive	
CCN1C(=O)/C(=C2/Sc3ccccc3N2CCCS(=O)(=O)O)SC1=S	inactive	
O=C(CSCc1cnn(-c2ccccc2)c1-n1cccc1)NCc1ccc(Cl)cc1	inactive	
Cc1cccc(C(=O)N2c3nc(-c4ccco4)nn3C3(CCCCC3)[C@@H]3CCCC[C@@H]32)c1	inactive	
COC(=O)CCCC1=CC2=CC(=O)C(C)(OC(=O)c3cccs3)C(=O)C2=CN1CC(C)C (configuration not stated)		-12.7% [at 11.5 µM] (inactive)
CCOC(=O)c1ccc(CN(Cc2ccccc2)S(=O)(=O)c2ccc(Cl)cc2)cc1	inactive	
CC(CNC(=O)c1nnc(Cc2cccc(F)c2)o1)c1ccccc1 (configuration not stated)	inactive	
